# PI4K2A block: qHTS for small molecular inhibitors of PI4K2A; 420,000 compounds, 0.13% hits; activity change, negative = inhibition, % at 76.9 µM; purified PI4K2A, ADP-Glo luminescence, 1 h; active compounds read low; AID 1346378, 2018; in the data active means activity change below about -50%; inconclusive means mostly about -30% to -49%;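 further: -100% = wells without enzyme as full effect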
# Target sequence (Q9BTU6 whole entry, looked up): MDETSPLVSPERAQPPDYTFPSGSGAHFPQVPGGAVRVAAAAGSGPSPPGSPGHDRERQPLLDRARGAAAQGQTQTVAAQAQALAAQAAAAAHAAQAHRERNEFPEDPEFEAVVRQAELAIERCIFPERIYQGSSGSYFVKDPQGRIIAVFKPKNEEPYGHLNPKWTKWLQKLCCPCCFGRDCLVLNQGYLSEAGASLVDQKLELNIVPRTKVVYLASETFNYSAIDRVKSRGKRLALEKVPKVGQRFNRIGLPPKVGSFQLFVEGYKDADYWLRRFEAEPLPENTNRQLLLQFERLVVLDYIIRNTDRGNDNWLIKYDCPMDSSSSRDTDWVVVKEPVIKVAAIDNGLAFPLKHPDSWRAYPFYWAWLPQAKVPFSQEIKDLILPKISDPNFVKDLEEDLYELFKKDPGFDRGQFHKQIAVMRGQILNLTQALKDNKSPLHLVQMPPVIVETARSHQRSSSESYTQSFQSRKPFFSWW
#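 ADP-Glo luminescence measured ADP generated by PI4K2A enzyme (4 ug/mL before mixing) with 1.2 mM PI substrate (pre-mix) and 300 microM ATP (pre-mix). Tris pH7.5 buffer with MgCl2, Triton X-100; 1 h reaction at ambient temperature.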
# PGK inhibitor: qHTS Assay to Find Inhibitors of Phosphoglycerate Kinase. AID 602233, 2012. PGK/GAPDH coupled, Kinase-Glo luminescence, 60 min. Phosphoglycerate kinase, glycosomal (Trypanosoma brucei brucei), P07378. 380,000 compounds, 0.043% hits. Potency, µM (doses to about 57.5 µM), without a hit: top-dose activity change, negative = inhibition, most hits filed as inhibitors; further: potency means the concentration at half of the fitted maximal effect; nearly all actives have a fitted effect of over 60% in size
#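 Recombinant glycosomal PGK reaction used 1,3-bisphosphoglycerate generated in-well by GAPDH (100nM final) in 100mM TEA pH 7.6, 5mM MgCl2, 0.01% Tween-20. After 60 minutes at room temperature, ATP was read by Kinase-Glo Plus luminescence end-point.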
# Pin1 inhibitor: qHTS Assay to Find Inhibitors of Pin1; Pin1 FP peptide displacement, HiFluor488, 10 min; AID 504891, 2011; Peptidyl-prolyl cis-trans isomerase NIMA-interacting 1 (Homo sapiens), Q13526; 390,000 compounds, 0.009% hits; Potency, µM (highest dose often 115 µM), without a hit: top-dose activity, negative = inhibition, most hits filed as inhibitors; active means well fitted inhibition curve with a large enough effect in the polarisation, with a control signal flat, not every such curve was filed as active; inconclusive means small, poorly fitted or top-dose-only effect, or effect the other way, or a change in a side signal; inactive means no such curve, though single readings can be large or run the other way; the % refers to the polarisation; further: potency means the concentration at half of the fitted maximal effect
# Target sequence (Q13526 whole entry, looked up): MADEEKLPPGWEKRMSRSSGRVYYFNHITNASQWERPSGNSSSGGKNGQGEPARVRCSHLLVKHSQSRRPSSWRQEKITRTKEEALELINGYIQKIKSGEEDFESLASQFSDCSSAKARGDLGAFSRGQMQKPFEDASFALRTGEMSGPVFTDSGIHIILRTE
# Tb PFK inh: qHTS Assay to Find Inhibitors of T. brucei phosphofructokinase; Potency, µM (titrated, usually from 57.5 µM), for the others: top-dose activity, negative = inhibition, usual class: inhibitors; 330,000 compounds, 0.17% hits; T. brucei PFK, ADP-Glo luminescence;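 further: potency means the concentration at half of the fitted maximal effect; 0% = uninhibited 1x PFK enzyme wells and -100% = no-enzyme wells; nearly all actives have a fitted effect of over 60% in size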
#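 PFK 1.25 nM, F6P 0.5 mM, ATP 0.1 mM, 0.1 M TEA pH 8.0, 5 mM MgCl2, 0.01% Tween20, 0.1% BSA; 45 min RT. ADP-Glo readout. qHTS titration up to 57 uM; curves fitted, compounds curve-classed.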
# PI5P4Ka inh: qHTS for Inhibitors of phosphatidylinositol 5-phosphate 4-kinase (PI5P4K). 330,000 compounds, 1.2% hits. max response, %. PI5P4Kalpha enzyme, ADP-Glo luminescence, 60 min; active compounds read low. AID 652105, 2013; active means max response of -50% or lower; inconclusive means between -30% and -50%; inactive means -30% or higher; further: value at the top dose of about 77 µM
#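 Human PI5P4Kalpha with substrate in 0.038 M HEPES pH 7.4, 0.28 mM EGTA, 0.1% CHAPS, 5% DMSO; reaction started with 5 microM ATP (final), 60 min at room temperature. ADP formed read by ADP-Glo luminescence.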
# Starred values were filed as active, the others as inactive; i = inactive; ? = inconclusive; nt = not tested or not shown; [ ] = another dose, or the depositor's remark. Many of the other results were omitted from the sample, so hits are more common in it than they were. Unless noted, the call rests on the fitted dose curve; in most records, active means well fitted curve in the direction sought with a large enough effect; inconclusive means small, poorly fitted or top-dose-only effect, or another doubt; inactive means no such curve, though single readings can be large; an effect the other way counts as inactive or inconclusive. Unless noted, on the % scale 0 is the no-effect control and ±100 the full control effect.
SMILES,PI4K2A block,PGK inhibitor,Pin1 inhibitor,Tb PFK inh,PI5P4Ka inh
CCOC(=O)/C=C1\SCC(=O)N1CC(=O)Nc1ccc(OC)c(OC)c1,1,7%,20%,-1%,4
Cc1nn(C)cc1/C=C1\SC(=S)NC1=O,-3,i,9%,0%,-82*
CC(=O)Nc1cccc(/C(C)=N/NC(=O)c2ccc(NS(=O)(=O)c3cccs3)cc2)c1,-3,-9%,-7%,2%,-55*
O=c1c2c(O)cc(O)cc2oc2c(O)ccc(O[C@H]3O[C@@H](CO)[C@H](O)[C@@H](O)[C@@H]3O)c12,-30,2%,?,-23%,-56*
CSc1ccc(C=NNc2ccc(S(=O)(=O)Nc3ccccc3C(=O)O)cc2[N+](=O)[O-])cc1,1,?,nt,-7%,-53*
CCOc1ccc(C=NNc2ccc(S(=O)(=O)Nc3ccccc3C(=O)O)cc2[N+](=O)[O-])cc1,-1,-14%,nt,-2%,?
CSC1=NSC2=NC(=O)/C(=C/c3coc4ccc(O)cc4c3=O)C(=N)N12,-4,?,?,-4%,-74*
Cc1cc(Nc2c(C#N)c(N)nn2C)ccc1F,-2,-7%,-13%,0%,-4
COc1ccc(/C=N/Nc2cc(N3CCOCC3)ncn2)c(OC)c1,-3,6%,3%,-1%,-5
COc1ccc(OC)c(N/C(N)=N/c2nc(C)cc(C)n2)c1,0,-12%,0%,-2%,-6
N#CC(=C(O)COC(=O)Cc1c[nH]c2ccccc12)c1nc2ccccc2[nH]1,4,-9%,?,nt,-54*
O=C(C=Cc1ccco1)c1ccco1,-8,-17%,1%,nt,-10
CCOC(=O)C1CCN(c2ccc(-c3cccs3)nn2)CC1,-69*,?,-2%,-25%,?
CC(=O)c1cccc(N2Cc3ccccc3C2=NC(=O)CCl)c1,-2,-2%,-2%,-4%,-70*
c1ccc(-c2cn3c(n2)-c2ccccc2C3)cc1,-51*,?,1%,-12%,-22
O=C(N/N=C/c1c[nH]c2ccccc12)c1cc(-c2ccc(-c3ccccc3)cc2)n[nH]1,0,i,8%,1%,nt
COc1ccc(/C=C2/C(=O)ON=C2c2ccccc2)cc1OC,-8,-3%,-3%,0%,-59*
N#CCSc1nc2sccc2c(=O)n1-c1ccccc1,-13,-2%,0%,-3%,-70*
CC(=O)Oc1c(/C=C(\C#N)C(N)=O)[nH]c2ccccc12,-2,nt,?,18%,-59*
C#CCOCCOCCOCCNc1nc(N2CCN(C(=O)CCCCCCCCCCNC(=O)[C@H](CCCCN)n3cc(CCO)nn3)CC2)nc(N2CCN(C(=O)CCCCCCCCCCNC(=O)[C@H](CCCCN)n3cc(C[C@@H](C)CC)nn3)CC2)n1,-3,6%,51%,-5%,-62*
COc1cccc(/C=C2\SC(=S)N(NS(=O)(=O)c3ccccc3)C2=O)c1OC,-6,i,-8%,4%,-60*
O=c1cc(CN2CCN(S(=O)(=O)c3ccc4c(c3)OCCO4)CC2)c2ccc(O)cc2o1,-17,-7%,?,-8%,nt
C/C(=N\NC(=O)c1cccc(N/N=C(\C)c2ccco2)c1)c1ccco1,-22,-10%,?,1%,-86*
O=C(N/N=C/c1ccc(O)c(Br)c1)c1cc2c(ccc3ccccc32)o1,-1,8%,14%,0%,?
NS(=O)(=O)c1ccc(N=Cc2c(O)c3ccccc3oc2=O)cc1,1,5%,14%,-2%,-7
SMILES,PI4K2A block,PGK inhibitor,Pin1 inhibitor,Tb PFK inh,PI5P4Ka inh
CC(Sc1nc2ccc(C(=O)c3ccccc3)cc2[nH]1)C(=O)O (stereo unspecified),0,-8%,0%,0%,-52*
O=C1NC(=S)N/C1=C/C=C/c1ccccc1,-2,-11%,20%,3%,6
COc1ccc(OC)c(N=c2ssnc2Cl)c1,-6,1%,-2%,?,-64*
COc1ccc(Cn2nnnc2CN(Cc2cc3cc(C)ccc3[nH]c2=O)C2CCCC2)cc1,-1,-7%,24%,-8%,nt
O=[N+]([O-])c1ccccc1N=Nc1ccc(O)cc1O,-2,-14%,?,nt,?
Cc1ccc(N(C(=O)CNC(=O)c2ccco2)C(C(=O)NCC2CCCO2)c2ccccc2)c(C)c1 (stereo unspecified),2,5%,5%,5%,1
CC(=O)NCCC(=O)Nc1nc(-c2cccs2)c(-c2cccs2)s1,-3,5%,16%,-3%,3
O=C(O)c1c[nH]n2c(=S)ncnc12,-8,0%,nt,nt,-24
O=C(CSc1ccccc1)N1CCN(c2ccccn2)CC1,-7,-3%,3%,0%,0
CC(=O)N1CCc2c(sc(NC(=O)c3ccc([N+](=O)[O-])o3)c2C(N)=O)C1,-11,-4%,nt,nt,-65*
CCOc1cc(Br)cc(/C=C2\SC(=Nc3ccccc3)NC2=O)c1O,0,-2%,4%,3%,-62*
O=C(N/N=C/c1c[nH]c2ccccc12)c1cc(-c2ccc3ccccc3c2)n[nH]1,-3,-4%,11%,0%,-57*
Cc1nn(C)c(C)c1/C=C1/SC(=S)NC1=O,1,-5%,2%,1%,-78*
CC1=NN(C(N)=S)C(=O)C1N=Nc1c(Cl)cc([N+](=O)[O-])cc1Cl (stereo unspecified),1,-11%,-5%,-2%,-57*
CCC1=Nc2cc(C(=O)NCc3ccco3)ccc2Sc2ccccc21,4,-1%,12%,-1%,-20
CCN(CC(=O)N1CCC(C(N)=O)CC1)S(=O)(=O)c1ccc(Cl)cc1,-8,-5%,-5%,1%,6
O=C(COC(=O)C1CC(=O)N(Cc2ccco2)C1)c1ccc(OC(=O)c2ccco2)cc1 (stereo unspecified),-7,?,?,?,-63*
COc1ccc(Cl)cc1-c1n[nH]c(=S)o1,-7,-1%,1%,15%,-75*
O=C(N/N=C/c1cc(Cl)c(O)c(Cl)c1)c1cc2c(ccc3ccccc32)o1,2,-18%,?,-24%,-77*
COc1ccc(NC(=O)c2cc(-c3ccc(C)o3)nc3ccccc23)cc1OC,-14,-16%,?,?,-53*

# High-throughput results: PubChem BioAssay, National Center for Advancing Translational Sciences (NCATS)
